Among the test systems are EKVX NSCLC; SN12C renal; UO-31 renal; TK-10 renal; ACHN renal; CAKI-1 renal; A498 renal; CCRF-CEM leukemia; MOLT-4 leukemia; SR leukemia; RPMI-8226 leukemia; OVCAR-8 ovarian; OVCAR-5 ovarian; OVCAR-4 ovarian; SK-OV-3 ovarian; IGROV1 ovarian; OVCAR-3 ovarian; HS 578T breast; T-47D breast; NCI/ADR-RES ovarian.
Common to all, as to assay: NCI-60 one-dose screen, 48 h (100 = growth as untreated, 0 = no growth, -100 = all killed)
What all share (conditions): 10 µM unless noted

This is part of a sample that, as a whole, favours compounds with a hit. Of some 83,000 tested, about 20% had one in any assay.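 Interpretation: 100, growth as untreated; towards 0, rising growth inhibition; 0, no net growth; 0 to -100, cell death. Compounds scoring below 10 were considered active.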 A number with no mark means an inactive call. The source made the active and inactive calls.

Take `CCOC(=O)c1csc(NC(=O)CSc2nc3sc4c(c3c(=O)n2-c2ccc(Cl)cc2)CCCC4)n1`: the growth in the assay with EKVX NSCLC was 90.6%; with SN12C renal, 94.9%; in the assay on UO-31 renal it was 77.2%; in the assay on TK-10 renal, 125%; with ACHN renal, 102%; in the assay on CAKI-1 renal, 92%. For the same molecule, the growth is 88.1% in the assay with A498 renal; 100% in the assay on CCRF-CEM leukemia; 81.1% with MOLT-4 leukemia; 95.9% in the assay with SR leukemia; 92.5% in the assay on RPMI-8226 leukemia; 97.6% in the assay on OVCAR-8 ovarian. For the same molecule, the growth was 97.9% in the assay on OVCAR-5 ovarian; 103% with OVCAR-4 ovarian; 135% with SK-OV-3 ovarian; 89.6% in the assay with IGROV1 ovarian; 138% with OVCAR-3 ovarian; 97.3% in the assay on HS 578T breast. Besides, the growth with T-47D breast is 87%.

For the molecule `Fc1ccc(-c2cc3nc(C(Cl)Cl)nc(-c4ccc(Cl)cc4)n3n2)cc1`, the growth is 5.99% (active) in the assay on EKVX NSCLC; 53.3% with SN12C renal; 27.4% in the assay on UO-31 renal; 17.3% in the assay on TK-10 renal; -63.6% (active) with ACHN renal; -23.3% (active) with CAKI-1 renal. Besides, the growth in the assay on A498 renal is -38.8% (active); in the assay on CCRF-CEM leukemia it was 56.8%; in the assay on MOLT-4 leukemia, 19.3%; with SR leukemia it was 3.51% (active); in the assay on RPMI-8226 leukemia, 10.9%; with OVCAR-8 ovarian it was 19%. Moreover, the growth was -4.91% (active) in the assay with OVCAR-5 ovarian; -9.93% (active) with OVCAR-4 ovarian; -16.6% (active) in the assay with SK-OV-3 ovarian; 44.5% in the assay with IGROV1 ovarian; -31.9% (active) in the assay with OVCAR-3 ovarian; 8.56% (active) with HS 578T breast. Also, the growth is 20.3% in the assay with NCI/ADR-RES ovarian and 37.4% in the assay on T-47D breast.

As for `CCN1C(=S)N(CC)C2C1NN=C1SC(c3ccccc3)=CC(=O)N12` (stereo not given), the growth is 106% in the assay with EKVX NSCLC; 110% with SN12C renal; 113% in the assay with UO-31 renal; 103% in the assay with TK-10 renal; 103% in the assay with ACHN renal; 98.6% with CAKI-1 renal. Further, the growth in the assay on A498 renal was 118%; with CCRF-CEM leukemia, 97.5%; in the assay on MOLT-4 leukemia it was 97.7%; in the assay on SR leukemia, 52.1%; with RPMI-8226 leukemia, 107%; with OVCAR-8 ovarian, 99.4%. In addition, the growth with OVCAR-5 ovarian is 107%; in the assay with OVCAR-4 ovarian it was 115%; in the assay on SK-OV-3 ovarian it was 110%; in the assay on IGROV1 ovarian, 109%; with OVCAR-3 ovarian, 119%; in the assay on HS 578T breast it was 114%. Further, the growth was 99.6% with NCI/ADR-RES ovarian and 108% in the assay on T-47D breast.

For the molecule `Cc1c(Nc2nnc(SCC(=O)Nc3sc4c(c3C#N)CCCC4)s2)c(=O)n(-c2ccccc2)n1C`, the growth was 97.4% in the assay with EKVX NSCLC; 106% in the assay on SN12C renal; 97.3% in the assay on UO-31 renal; 135% with TK-10 renal; 100% with ACHN renal; 110% in the assay on CAKI-1 renal. Also, the growth in the assay with A498 renal is 109%; with CCRF-CEM leukemia, 99.4%; in the assay on MOLT-4 leukemia it was 92.7%; with SR leukemia it was 98.5%; with RPMI-8226 leukemia, 96.7%; in the assay with OVCAR-8 ovarian, 100%. Also, the growth in the assay on OVCAR-5 ovarian was 114%; with OVCAR-4 ovarian, 108%; in the assay with SK-OV-3 ovarian, 120%; in the assay on IGROV1 ovarian, 104%; with OVCAR-3 ovarian, 99.1%; with HS 578T breast, 109%. Besides, the growth with NCI/ADR-RES ovarian was 99.5%; in the assay on T-47D breast it was 97.3%.

In the case of `O=c1[nH]c2ccccc2cc1CSc1ccccc1Nc1nccc(-c2ccc(C(F)(F)F)cc2)n1`, the growth in the assay on EKVX NSCLC is 64.7%; in the assay with SN12C renal, 70.3%; in the assay with UO-31 renal it was 72.3%; in the assay on TK-10 renal it was 112%; in the assay on ACHN renal it was 48%; in the assay on CAKI-1 renal it was 64.4%. The growth was 85.5% with A498 renal; 87.4% in the assay on CCRF-CEM leukemia; 63.5% with MOLT-4 leukemia; 53.7% with SR leukemia; 62.6% with RPMI-8226 leukemia; 38.1% with OVCAR-8 ovarian. The growth in the assay on OVCAR-5 ovarian was 103%; with OVCAR-4 ovarian it was 48.7%; in the assay on SK-OV-3 ovarian it was 117%; with IGROV1 ovarian, 67.8%; in the assay on OVCAR-3 ovarian, 69.8%; in the assay with HS 578T breast it was 68.3%. Besides, the growth with T-47D breast is 66.7%.

As for `CC(C)NC(=O)c1cc(-c2ccc(NC(=O)Nc3ccc(N4CCOCC4)c(C(F)(F)F)c3)cc2)nc2cccnc12`, the growth in the assay with EKVX NSCLC is 72.7%; in the assay with SN12C renal, 69%; with UO-31 renal, 48.2%; in the assay with TK-10 renal, 143%; in the assay on ACHN renal, 62.7%; in the assay on CAKI-1 renal, 63.7%. For the same molecule, the growth in the assay with A498 renal was 25.6%; in the assay with CCRF-CEM leukemia, 44.3%; in the assay on MOLT-4 leukemia it was 18.7%; with SR leukemia, 10.2%; in the assay on RPMI-8226 leukemia it was 14.3%; in the assay on OVCAR-8 ovarian, 63.7%. In addition, the growth with OVCAR-5 ovarian is 88.1%; in the assay with OVCAR-4 ovarian it was 71.7%; in the assay with SK-OV-3 ovarian, 88.5%; with IGROV1 ovarian it was 66.9%; in the assay with HS 578T breast, 9.42% (active); in the assay with NCI/ADR-RES ovarian, 78.4%. In addition, the growth in the assay on T-47D breast was 64.2%.

Regarding `CC(C)(C)Nc1nc2c(OCCc3ccccc3)cccn2c1-c1ccc(O)cc1`, the growth with EKVX NSCLC is 38.9%; with SN12C renal, 64.3%; in the assay on UO-31 renal, 57.3%; in the assay on TK-10 renal, 113%; in the assay with ACHN renal, 65.1%; with CAKI-1 renal, 80.1%. The growth is 103% with A498 renal; 38.5% in the assay on CCRF-CEM leukemia; 22.7% with MOLT-4 leukemia; 32.5% with SR leukemia; 19% with RPMI-8226 leukemia; 65.9% in the assay on OVCAR-8 ovarian. For the same molecule, the growth in the assay with OVCAR-5 ovarian is 70.2%; with OVCAR-4 ovarian, 65%; in the assay with SK-OV-3 ovarian it was 110%; with IGROV1 ovarian, 75.4%; in the assay on OVCAR-3 ovarian, 74.9%; in the assay on HS 578T breast, 86.7%. Also, in the assay on T-47D breast, the growth is 35.9%.

As for `O=C(c1ccc(Cl)cc1)C1[C@H](c2ccc(Cl)cc2)[C@@H](c2ccccc2)NC12C(=O)Nc1ccc(Br)cc12` (stereo not given in full), the growth in the assay with EKVX NSCLC is 43.6%; with SN12C renal, -48.8% (active); in the assay with UO-31 renal it was 28.5%; in the assay on TK-10 renal, 50.4%; with ACHN renal, 14.3%; in the assay with CAKI-1 renal, 27.6%. The growth was 59.2% in the assay on A498 renal; 36.8% with CCRF-CEM leukemia; 6.17% (active) in the assay with MOLT-4 leukemia; -5% (active) in the assay on SR leukemia; 18.2% in the assay on RPMI-8226 leukemia; 38.3% in the assay on OVCAR-8 ovarian. For the same molecule, the growth in the assay on OVCAR-5 ovarian is 52.8%; in the assay on OVCAR-4 ovarian it was 44.6%; with SK-OV-3 ovarian it was 101%; in the assay on IGROV1 ovarian it was 35.9%; in the assay on OVCAR-3 ovarian, 25.5%; in the assay with HS 578T breast, 58.2%. Moreover, the growth in the assay with T-47D breast is 31.2%.

For the origin of these results see PubChem BioAssay (NCI).
